Screening data: PubChem BioAssay, National Center for Advancing Translational Sciences (NCATS)
Bst PK mod: modulators of Bacillus stearothermophilus pyruvate kinase. AID 361. purified pyruvate kinase, luminescence ATP production; ribose 5-phosphate activator present at AC10. hit rate 1.2% among 51,000. Potency, µM; in the data active = potency below about 11 µM; inconclusive = mostly about 12 µM to 25 µM;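 the screen sought inhibitors and activators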
HBB splice mod: alters splicing of the hemoglobin beta chain; HBB splicing reporter cell assay, activation; EGFP reporter with mutant IVS2-654 intron; response scale: normalised to 500 nM splice-correcting PNA; Potency, µM (doses to about 46.1 µM), usual class: activators; hit rate 0.06% among 65,000; AID 925
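Compounds were applied for 2 days to HeLa EGFP-654 cells, 500/well in Optimem with 2% FCS. The reporter's EGFP is disrupted by mis-splicing of beta-globin intron IVS2-654. Readout: summed well GFP fluorescence from 488 nm laser scanning; reference was 500 nM antisense […] 654 PNA.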
Epigenetic mod: epigenetic modulators derepressing GFP locus in mouse cells. AID 597. hit rate 0.09% among 68,000. mouse C127i GFP locus derepression, cytometry, 30 h. Potency, µM (titrated, usually from 46.1 µM)
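Murine C127i mammary cells carrying a silenced, stably integrated CMV-driven GFP reporter were treated with compound for 30 hours at 37 C. After PBS washes, GFP-positive cells were counted by laser-scanning microplate cytometry.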
Luciferase inh: inhibitors of firefly luciferase; P08659; purified firefly luciferase, luminescence, 8 min; Potency, µM (top dose mostly 57.1 µM), usual class: inhibitors; hit rate 2.2% among 72,000; AID 411; note: nearly all actives have a fitted effect of over 40% in size
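Here, luciferase activity is measured as luminescence following an 8 min room-temperature reaction at 10 uM ATP, pH 7.2. Every library sample is titrated.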
UbGFP stabilizer: ubiquitin-GFP accumulation via proteasome inhibition | Ubiquitin-GFP reporter cells, proteasome inhibition, GFP fluorescence; response scale: untreated = 0%, 10 µM MG-132 = 100% | Potency, µM (top dose mostly 45.9 µM), usual class: activators | 67,000 tested, under 10 active | AID 526; active = well fitted activation curve with a large enough effect, not every such curve was filed as active; inconclusive = small, poorly fitted or top-dose-only effect, or another doubt; inactive = no such curve, though single readings can be large or run the other way
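U2OS cells stably expressing ubiquitin(G76V)-GFP, seeded overnight in 0.5% FBS medium, were exposed to compounds (qHTS, 46 uM to 2.9 nM) for 4 hr at 37 °C. GFP-positive cells were counted by laser cytometry (488 ex/515 em), normalized between basal and 10 uM MG-132.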
GBA mod: modulators of human glucocerebrosidase; hit rate 1.1% among 48,000; AID 360; purified enzyme, resorufin glucoside fluorescence (screen aimed at inhibitors), 20 min; Potency, µM; in the data active = potency below about 15 µM; inconclusive = mostly about 16 µM to 33 µM;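 note: the screen sought inhibitors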
Target sequence (P04062 whole entry, looked up): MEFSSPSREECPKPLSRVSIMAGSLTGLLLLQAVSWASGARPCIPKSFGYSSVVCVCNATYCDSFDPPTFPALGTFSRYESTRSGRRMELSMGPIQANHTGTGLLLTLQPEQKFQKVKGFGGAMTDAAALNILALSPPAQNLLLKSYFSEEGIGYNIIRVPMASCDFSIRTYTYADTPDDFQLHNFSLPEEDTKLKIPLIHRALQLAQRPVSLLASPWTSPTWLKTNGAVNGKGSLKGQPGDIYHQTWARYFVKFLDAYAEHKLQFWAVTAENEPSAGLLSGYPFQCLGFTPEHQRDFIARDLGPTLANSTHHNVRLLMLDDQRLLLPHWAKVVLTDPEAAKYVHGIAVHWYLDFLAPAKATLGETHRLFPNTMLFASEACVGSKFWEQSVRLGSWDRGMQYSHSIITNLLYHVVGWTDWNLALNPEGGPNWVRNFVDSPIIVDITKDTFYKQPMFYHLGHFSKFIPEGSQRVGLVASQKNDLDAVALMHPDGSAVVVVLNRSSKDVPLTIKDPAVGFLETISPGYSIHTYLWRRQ
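Normal human glucocerebrosidase (0.2 nM final) was assayed with resorufin β-D-glucopyranoside (30 uM final) in 50mM citric acid/KH2PO4, 10mM sodium taurocholate, 0.01% tween-20, pH 5.9. Compounds were titrated; fluorescence (Ex 548, Em 600) read after 20 min at RT.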
Of the large screens only hits and unclear results are named; the others gave an inactive call; ! = a repeat was not active. Only some compounds are listed: those with a hit (about 3.3% of all), similar ones and a draw of the others. Unless noted, calls come from the whole dose curve; as a rule, active = well fitted curve in the direction sought with a large enough effect; inconclusive = small, poorly fitted or top-dose-only effect, or another doubt; inactive = no such curve, though single readings can be large; an effect the other way counts as inactive or inconclusive.

O=c1c2c(nc3cc(-c4ccc(F)cc4)[nH]n13)CCCC2	Bst PK mod 5.3, Luciferase inh 7.9µM, GBA mod inconclusive
CCOC(=O)N1CCN(c2nc(SC)nc3sc4c(c23)CC(C)(C)OC4)CC1	none (no result: Bst PK mod)
O=C(O)c1ccccc1/C=N\N=C1c2ccccc2-c2ccccc21	none (no result: Bst PK mod, GBA mod)
COc1ccccc1-c1nc2s/c(=C\c3cccs3)c(=O)n2n1	Luciferase inh inconclusive, GBA mod 5.8 (no result: Bst PK mod)
CC(=O)N1CN(Cc2ccccn2)Cc2c1sc1c2CCCC1	GBA mod 15
Cc1cccc2cc3c(nc12)SC(=NCC1CCCO1)N(Cc1ccco1)C3 (stereo not given)	Epigenetic mod 3.16µM (no result: GBA mod)
Oc1ccccc1-c1nnc(COc2ccccc2)o1	none (no result: Bst PK mod, GBA mod)
CCC(=O)OCC(=O)[C@@]1(OC(=O)CC)[C@H](C)C[C@@H]2[C@@H]3[C@H]([C@@H](O)C[C@@]21C)[C@]1(C)C=CC(=O)C=C1C[C@@H]3Cl	none (no result: Bst PK mod, GBA mod)
Cc1ccc(C)c(S(=O)(=O)N2CCC(c3nc4c(nnn4Cc4ccc(F)cc4)c(=O)[nH]3)CC2)c1	GBA mod 7.11
COc1ccc(CNc2ncncc2-c2ccccc2C(F)(F)F)c(OC)c1	none (no result: Bst PK mod, GBA mod)
COC1CCC(C(=O)c2ccc3nc4c(cc3c2)CCCO4)CC1 (stereo not given)	none (no result: Bst PK mod, Epigenetic mod, Luciferase inh, UbGFP stabilizer, GBA mod)
Nc1ccc(-c2nc3c(Cl)c(N)ccc3[nH]2)cc1	Luciferase inh 15.8µM (no result: GBA mod)
c1ccc(-n2nnc3c(N4CCOCC4)ncnc32)cc1	Bst PK mod 9.2, Luciferase inh 5µM
C#CCOCCCC(=O)O	none (no result: Bst PK mod, GBA mod)
Cc1cc(C(=O)CN2C(=O)c3ccccc3S2(=O)=O)c(C)n1CC1CCCO1 (stereo not given)	Luciferase inh 16µM (no result: Bst PK mod)
CC1(C)Cc2c(sc3nc(SCC(=O)N4CCOCC4)nc(N)c23)CO1	GBA mod 14
OC[C@H](S)CS	Epigenetic mod 3.2µM (no result: Bst PK mod, GBA mod)
Cc1cc(C(=O)Nc2cccc(C(=O)O)c2)oc1C	Luciferase inh 15.8µM
CCOC(=O)c1c(C)nc2c3ccccc3ccn12	Bst PK mod 6.9, Luciferase inh 10µM
Oc1ccccc1-c1nnc(COc2ccc(Cl)cc2Cl)o1	Luciferase inh 12.6µM (no result: Bst PK mod, Epigenetic mod, GBA mod)
Oc1ccc(COCc2ccccc2)c2cccnc12	Epigenetic mod 3.2µM (no result: HBB splice mod)
c1ccc(-c2nc(-c3ccncc3)no2)cc1	none (no result: GBA mod)
COc1cc(NC(=O)c2ccc(NS(=O)(=O)c3c(C)noc3C)cc2)cc(OC)c1	GBA mod 11.2
O=C(c1ccco1)N1CCN(CC(=O)N2CCCc3c2c(=O)oc2ccc(O)cc32)CC1	none
O=C(COC(=O)CCC(=O)c1ccc2c(c1)OCCO2)NCc1ccc2c(c1)OCO2	Luciferase inh 25µM (no result: Bst PK mod)
COc1ccc(C(=O)N=c2nc3ccccn3s2)cc1	Bst PK mod 0.68, Luciferase inh 0.5µM
N#Cc1cccc(NC(=O)N2CC[C@@]3(CCCN(S(=O)(=O)c4ccccc4)C3)C2)c1	none (no result: Bst PK mod, GBA mod)
COCCN1Cc2cccc(C(=O)Nc3ccc(C)c(C)c3)c2C1=O	Luciferase inh 25µM (no result: Bst PK mod)
C[C@@]12CCC(=O)C=C1CC[C@H]1[C@@H]2[C@@H](O)C[C@]2(C)[C@@H]1CC[C@@]2(O)C(=O)CO	none (no result: Bst PK mod, GBA mod)
Cc1cc(N)n2ncc(-c3ccccc3)c2n1	Bst PK mod 4.8, Luciferase inh 25µM (no result: HBB splice mod, GBA mod)
CC1CCCCN1CCNc1nc(=S)[nH]c2ccccc12 (stereo not given)	none (no result: GBA mod)
CC(C)[C@@H](CC(=O)N[C@@H]1CCNC[C@H]1C(=O)N[C@H](CC(=O)N[C@@H](CCC(=O)O)CC(=O)O)Cc1c[nH]c2ccccc12)NC(=O)C[C@H](Cc1ccccc1)NC(=O)[C@@H]1CNCC[C@H]1N	none (no result: Bst PK mod, Epigenetic mod, Luciferase inh, UbGFP stabilizer, GBA mod)
Cn1c(SCc2ccc(C#N)cc2Cl)nc2ccccc21	Luciferase inh 16µM (no result: Bst PK mod, GBA mod)
C[C@H]1CC[C@H]2C(=O)N3[C@H](c4ccc(Br)cc4)[C@@H](C)CC[C@H]3C(=O)N2[C@@H]1c1ccc(Br)cc1	none (no result: Bst PK mod, Epigenetic mod, UbGFP stabilizer, GBA mod)
CSc1nc2[nH]c3c(c2c2nnnn12)CCCC3	Bst PK mod 0.783 (no result: HBB splice mod, UbGFP stabilizer, GBA mod)
CN(C)c1ncnc2ccc(-c3ccccc3C(F)(F)F)cc12	none (no result: Bst PK mod, GBA mod)
COCCn1cnc2c(c1=O)c1nc3ccccc3nc1n2/N=C/c1cccc(OC)c1OC	Bst PK mod 3.6 (no result: UbGFP stabilizer)
CN1CCN(c2nc(C(N)=O)cc(-c3ccccc3)n2)CC1	Bst PK mod 11 (no result: HBB splice mod, UbGFP stabilizer, GBA mod)
CCOC(=O)C1CCN(c2c(NCc3ccc(C(=O)O)cc3)c(=O)c2=O)CC1	none (no result: Bst PK mod, Epigenetic mod, GBA mod)
